Experimental data from PubChem BioAssay AID2546 (National Center for Advancing Translational Sciences (NCATS), 2010).
Several values for one entry are separate records, joined by “and”; a condition that tells them apart may be missing. Identical values can stand only once. Out of some 310,000 compounds screened, about 11,000 (3.5%) were called active. Inconclusive results (about 8%) are left out. Calls come from the whole dose curve; as a rule, active = well fitted inhibition curve with a large enough effect; inconclusive = small, poorly fitted or top-dose-only effect, or effect the other way; inactive = flat fitted curve, though single readings scatter. The sample as a whole holds a higher share of actives than the screen did.
% is set by controls: 0 for no effect and ±100 for the full control effect; potency is the fitted concentration of half-maximal effect.

Experiment: VP16 counterscreen qHTS for inhibitors of ROR gamma transcriptional activity;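 note: Gal4-VP16 expression switched on by copper sulfate through the metallothionein promoter; nearly all actives have a fitted effect of over 50% in size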
Details: Drosophila S2 Gal4-VP16 UAS-luciferase, luminescence, 20 h; series mostly up to 53.6 µM; activity, negative = inhibition: at the top concentration
Source text: NIH Molecular Libraries Probe Production Network [MLPCN]
NIH Chemical Genomics Center [NCGC]
Assay Provider: Dan Littman, New York University
The retinoic acid-related orphan receptor (ROR) gamma is a transcription factor that has a central role in the differentiation of Th17 cells, a subset of T helper cells that secrete the inflammatory cytokines IL-17, IL-17F, and IL-22. Th17 cells have been implicated in graft versus host disease, autoimmune disease and asthma. ROR gamma is induced in naive T helper cells in the presence of TGF-beta combined with IL-6, IL-21, or IL-23, and thereafter directs the expression of the Th17 lineage cytokines. To identify nonspecific inhibitors, a Drosophila Schneider cell line was stably transfected with two vectors: a gene expressing a fusion of the Gal4 DNA binding domain and VP16 transactivation domain under the control of the metallothionine promoter and a Photinus luciferase reporter regulated by the Gal4 binding site enhancer, UAS. […] Small molecule inhibitors that inhibit components common to the RORgt and VP16 assays, such as the Gal4 DNA binding domain or the UAS luciferase reporter, will be active in both assays and thus scored as nonspecific.
For screening, 600 cells in 4 uL/well were dispensed into white solid 1536-well plates (Grenier) using a solenoid-based dispenser. Following transfer of 23 nL compound or DMSO vehicle by a pin tool, the plates were incubated 1 hr at ambient temperature, and 1 uL/well copper sulfate (700 uM final concentration) was added. The plates were centrifuged 15 s at 1000 RPM and incubated 20 hr at ambient temperature. After addition of 1.5 uL Photinus luciferase detection reagent, the plates were incubated 10 min at ambient temperature and then read by a ViewLux (Perkin Elmer) to detect luminescence.
For `Oc1c(Cl)cc(Cl)c(Cl)c1Cc1c(O)c(Cl)cc(Cl)c1Cl`, the Potency was 3.16 µM (active) and 7.08 µM (active) and 3.98 µM (active). For `Fc1ccc(/C=N/n2c(COc3ccccc3)n[nH]c2=S)cc1`, the “activity, negative = inhibition” value was -7.22% (inactive). For `COc1cccc(NC(=O)c2ccccc2N(Cc2ccccc2)S(C)(=O)=O)c1`, the “activity, negative = inhibition” value was -0.142% (inactive). For `Cc1ccc(OCCOc2cccc(/C=N/NC(N)=O)c2)cc1`, the “activity, negative = inhibition” value was -10.6% (inactive). For `CCn1c2ccc(F)cc2c2nnc(SCCN3CCOCC3)nc21`, the “activity, negative = inhibition” value was -1.32% (inactive). In the case of `CCc1ccc(NC2Nc3cc(C)nn3S2)cc1` (stereo not drawn), the Potency is reported as 5.01 µM (active). For `CC(C)c1ccc(NC2CCCN(C(=O)c3ccncc3)C2)cc1` (stereo not drawn), the Potency was 1.58 µM (active). In the case of `CN(C)c1ccc(-n2cccc2/C=N/n2cnnc2)cc1`, the Potency is reported as 14.1 µM (active). For `O=C(COC(=O)c1n[nH]c2ccccc12)NCc1ccccc1`, the “activity, negative = inhibition” value was 7.8% (inactive). With `Cc1cc(C)c2nc(N(CCN(C)C)C(=O)/C=C/c3cccs3)sc2c1` the “activity, negative = inhibition” value was -16.5% (inactive). For `CCOc1ccc(N(CC(=O)Nc2cccc(OC)c2)S(C)(=O)=O)cc1`, the “activity, negative = inhibition” value was -9.05% (inactive). With `Cc1cccc(C)c1NC(=O)C(Cl)C(=O)c1ccccc1` (stereo not drawn) the Potency was 22.4 µM (active). For `CCOC(=O)c1cc(C(=O)Nc2ccc(S(=O)(=O)Nc3ccc(OC)cc3)cc2)nn1C`, the “activity, negative = inhibition” value was -13.2% (inactive). In the case of `Cc1ccc(-c2csc(NNC(=O)c3ccccc3)n2)cc1`, the Potency is reported as 7.08 µM (active). With `CN(Cc1ccc(F)cc1Cl)S(=O)(=O)c1cccs1` the “activity, negative = inhibition” value was -4.3% (inactive). For `CCN(CC(=O)Nc1ccc(C)c(S(=O)(=O)N(C)C)c1)Cc1ccccc1`, the “activity, negative = inhibition” value was -1.1% (inactive). For `C=CCn1c(SCC(=O)NC)nnc1C12CC3CC(CC(C3)C1)C2`, the “activity, negative = inhibition” value was 0.249% (inactive). With `CCOc1ncccc1C(=O)NCCc1ccc(OC)cc1` the “activity, negative = inhibition” value was -0.0396% (inactive). For `Oc1c(C(c2ccccn2)N2CCOCC2)ccc2cccnc12` (stereo not drawn), the Potency was 2.82 µM (active). For `CN(C)CCNC(=O)c1[nH]nc2c1CCc1ccccc1-2`, the “activity, negative = inhibition” value was 25.4% (inactive). In the case of `O=C(NCCc1c[nH]c2ccccc12)C1CCN(Cc2ccc(Br)cc2)CC1`, the “activity, negative = inhibition” value is reported as -0.728% (inactive). With `CCc1nccn1CCC(=O)N1CCCC(N2CCN(c3ccccc3F)CC2)C1` (stereo not drawn) the “activity, negative = inhibition” value was -2.05% (inactive). With `CCNC(=O)CCc1nc(-c2ccc(C)cc2)no1` the “activity, negative = inhibition” value was 4.81% (inactive). With `CC(C)(C)NC(=O)NC(=O)COC(=O)C1c2ccccc2Oc2ccccc21` the “activity, negative = inhibition” value was -9.04% (inactive). With `O=C(Nc1ccc(F)cc1)C(=O)c1cn(CC(=O)N2CCOCC2)c2ccccc12` the “activity, negative = inhibition” value was 13.1% (inactive). For `COc1ccc(CCn2c(=N)c(C(=O)NCc3ccco3)cc3c(=O)n4cccc(C)c4nc32)cc1`, the “activity, negative = inhibition” value was 5.42% (inactive). In the case of `CCOC(=O)c1c(-c2ccccc2)oc2ccc(OCC(N)=O)cc12`, the “activity, negative = inhibition” value is reported as -2.89% (inactive). In the case of `Cc1cccc(N2CCN(C(=O)c3cccc(N4C(=O)C5C6C=CC(C6)C5C4=O)c3)CC2)c1C` (stereo not drawn), the “activity, negative = inhibition” value is reported as -18.4% (inactive). With `COc1ccccc1N1CCN(S(=O)(=O)c2ccc3c(c2)NC(=O)CS3)CC1` the “activity, negative = inhibition” value was 1.7% (inactive). For `CCC(=O)c1cn(CCOc2ccccc2OC)c2ccccc12`, the “activity, negative = inhibition” value was -8.86% (inactive). For `Cc1ccc(S(=O)(=O)c2nc(-c3cccs3)oc2NCc2cccnc2)cc1`, the “activity, negative = inhibition” value was 3.93% (inactive). With `Cc1ccc(C)c(NC(=O)c2cc(-c3cc(C)cc(C)c3O)n[nH]2)c1` the “activity, negative = inhibition” value was 3.11% (inactive). In the case of `CN(C(=O)CN1C(=O)/C(=C/c2ccc(Cl)cc2)SC1=S)C1CCS(=O)(=O)C1` (stereo not drawn), the “activity, negative = inhibition” value is reported as 12.8% (inactive). With `O=C(O)COc1ccc(/C=N/O)cc1Br` the “activity, negative = inhibition” value was -6.64% (inactive). With `Cc1ccc(SCc2c(C(=O)N/N=C/c3cccnc3)nnn2-c2nonc2N)cc1` the “activity, negative = inhibition” value was -7.8% (inactive). For `O=C(c1ccco1)N1CCN(Cc2cccc(C(F)(F)F)c2)CC1`, the “activity, negative = inhibition” value was -1.59% (inactive). For `CC(C)(C)C(=O)NC1CC2CCCC(C1)N2C(=O)Nc1ccccc1F` (stereo not drawn), the “activity, negative = inhibition” value was 10.1% (inactive). For `CSc1ccccc1NC(=O)c1ccc2c(c1)CCN2S(C)(=O)=O`, the “activity, negative = inhibition” value was -7.46% (inactive). In the case of `CCCCn1c(N)c(N(CCOC)C(=O)c2oc3ccc(OC)cc3c2C)c(=O)[nH]c1=O`, the “activity, negative = inhibition” value is reported as 12.1% (inactive). For `CC(=O)c1cccc(OCc2cc(C(=O)NC(C)Cc3cccnc3)no2)c1` (stereo not drawn), the “activity, negative = inhibition” value was 16% (inactive). For `Cc1c(C)c(C)c(S(=O)(=O)NCCc2ccccn2)c(C)c1C`, the “activity, negative = inhibition” value was 12.6% (inactive). For `Cc1cc(NC(=O)c2cnn3cccnc23)n(-c2ccccc2)n1`, the “activity, negative = inhibition” value was -28.7% (inactive). With `CC(C)CCn1c(=O)c2c(nc3n2CCCN3Cc2ccccc2)n(C)c1=O` the “activity, negative = inhibition” value was -14.9% (inactive). In the case of `CCN(CC)CCn1cnc2c1c(=O)[nH]c(=O)n2Cc1ccccc1`, the “activity, negative = inhibition” value is reported as -2.59% (inactive). In the case of `CCOc1cc(/C=C(/C#N)c2ccc(Cl)cc2)cc(Cl)c1OCC(=O)O`, the Potency is reported as 0.794 µM (active). With `Cc1ccc(C)c(OCc2cc(C(=O)N3CCN(c4cnccn4)CC3)no2)c1` the “activity, negative = inhibition” value was 2.89% (inactive). In the case of `CCOc1ccccc1N1CCN(C(=S)Nc2ccc(S(N)(=O)=O)cc2)CC1`, the “activity, negative = inhibition” value is reported as -15.7% (inactive). In the case of `CN(C)S(=O)(=O)c1ccc(NC(=O)COC(=O)c2n[nH]c3ccccc23)cc1`, the Potency is reported as 8.91 µM (active). In the case of `COc1ccc(OC)c(Nc2nc(-c3ccc(O)c(O)c3)cs2)c1`, the Potency is reported as 8.91 µM (active). For `CCCn1c(NC(=O)C23CC4CC(CC(O)(C4)C2)C3)nc2ccccc21`, the Potency was 5.62 µM (active). With `C/C(=N\N(C)C)c1ccc(OCCOc2ccc([N+](=O)[O-])cc2)cc1` the “activity, negative = inhibition” value was -9.15% (inactive). With `COCn1c(COc2ccccc2)nc2ccccc21` the “activity, negative = inhibition” value was 25.9% (inactive). With `N#Cc1ccccc1S(=O)(=O)N1CCN(C(=O)c2cc(-c3ccccc3)nn2-c2ccccc2)CC1` the “activity, negative = inhibition” value was -1.32% (inactive).
